The supplement of paper PMC6555819

Experiments:
Experiment in all cases: PBM binding z-score (relative to random genomic background probes); higher = stronger binding; sequences stand for … in GC…GCGATTGACAGCGTAGAATGAAGG
[1] = system: FXR:RXRa (NR concentration 270 nM, RXRa partner concentration 90 nM)
Method in brief: (§1)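 Scanned fluorescence from custom Agilent 4×180K protein-binding microarrays was regression-normalized. Binding z-scores use random background probes as reference. Ligand-free nuclear receptor dimers were incubated on the arrays for 1 h and detected with antibodies against each partner (one per run).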

[2] = system: LXRa:RXRa (NR concentration 270 nM, RXRa partner concentration 90 nM)
Method in brief: as §1

[3] = system: LXRa homodimer (NR concentration 270 nM)
Method in brief: as §1

[4] = system: LXRb:RXRa (NR concentration 270 nM, RXRa partner concentration 90 nM)
Method in brief: as §1

[5] = system: LXRb homodimer (NR concentration 270 nM)
Method in brief: as §1

[6] = system: PPARa:RXRa (NR concentration 270 nM, RXRa partner concentration 90 nM)
Method in brief: as §1

[7] = system: PPARg:RXRa (NR concentration 180 nM, RXRa partner concentration 90 nM)
Method in brief: as §1

[8] = system: PPARg:RXRa 270nM:90nM, anti-RXR (NR concentration 270 nM, RXRa partner concentration 90 nM)
Method in brief: as §1

[9] = system: PPARg:RXRa 30nM:10nM, anti-RXR (NR concentration 30 nM, RXRa partner concentration 10 nM)
Method in brief: as §1

[10] = system: PPARg:RXRa 90nM:30nM, anti-RXR (NR concentration 90 nM, RXRa partner concentration 30 nM)
Method in brief: as §1

[11] = system: PPARg:RXRa DBDmut IVT, anti-RXR (DBD mutation: RXRa K156A/R161A, NR concentration 270 nM, RXRa partner concentration 90 nM)
Method in brief: as §1

[12] = system: PPARg:RXRa IVT, anti-PPARg (NR concentration 270 nM, RXRa partner concentration 90 nM)
Method in brief: as §1

[13] = system: PPARg DBDmut:RXRa IVT, anti-PPARg (DBD mutation: PPARg1 K132A/R137A, NR concentration 270 nM, RXRa partner concentration 90 nM)
Method in brief: as §1

[14] = system: PPARg DBDmut IVT, anti-PPARg (DBD mutation: PPARg1 K132A/R137A, NR concentration 270 nM)
Method in brief: as §1

[15] = system: PPARg homodimer (NR concentration 180 nM)
Method in brief: as §1

[16] = system: PXR:RXRa (NR concentration 270 nM, RXRa partner concentration 90 nM)
Method in brief: as §1

[17] = system: PXR homodimer (NR concentration 270 nM)
Method in brief: as §1

[18] = system: RARa:RXR (NR concentration 270 nM, RXRa partner concentration 90 nM)
Method in brief: as §1

[19] = system: RARa homodimer (NR concentration 270 nM)
Method in brief: as §1

[20] = system: RARb:RXRa (NR concentration 270 nM, RXRa partner concentration 90 nM)
Method in brief: as §1

Row | Sequence | PBM binding z-score [1] | PBM binding z-score [2] | PBM binding z-score [3] | PBM binding z-score [4] | PBM binding z-score [5] | PBM binding z-score [6] | PBM binding z-score [7] | PBM binding z-score [8] | PBM binding z-score [9] | PBM binding z-score [10] | PBM binding z-score [11] | PBM binding z-score [12] | PBM binding z-score [13] | PBM binding z-score [14] | PBM binding z-score [15] | PBM binding z-score [16] | PBM binding z-score [17] | PBM binding z-score [18] | PBM binding z-score [19] | PBM binding z-score [20]
1 | TAGCCTAGGTCATCCGGGCCAGTATAGTGTCGGC | 4.52 | 3.54 | 0.755 | 2 | 0.281 | 3.48 | 1.95 | 2.35 | 0.0412 | 1.5 | 1.42 | 2.94 | 0.0914 | -0.657 | 1.35 | 2.07 | 0.0405 | 2.61 | -0.259 | 3.77
2 | ATCTCTAGGTAAAAGTTCAGTCAATCCCGAGGAT | 0.989 | 1.98 | 1.79 | 1.6 | 1.34 | 4.61 | 8.25 | 8.34 | 7.47 | 9.66 | 2.32 | 4.22 | 1.46 | 1.49 | 1.74 | 2.36 | 2.13 | 1.68 | 1.1 | 2.64
3 | TCTTGTAGATCAGCAGATTAAGAAAGCTGGCCAA | -0.0778 | -0.0855 | -0.478 | -0.134 | -0.494 | 0.385 | -0.628 | 0.95 | 2.75 | 1.92 | 1.64 | -0.0378 | -0.256 | 0.452 | -0.374 | -0.148 | -0.568 | -0.157 | 0.205 | -0.229
4 | TCGAGTAGGTTAGTCGTGGCATTCAGCCAACATA | -0.318 | -0.31 | -0.35 | -0.47 | -1.11 | 0.293 | -0.232 | 0.763 | 1.36 | 0.958 | 2.28 | 1.66 | -0.875 | -1.07 | -0.343 | -0.558 | -0.596 | -0.421 | -0.619 | -0.00522
5 | ATCGACAGGTCGAGGTGAGTATAGAGAAAGGGAA | 0.437 | 0.548 | -0.71 | 0.0707 | -0.444 | 1.51 | 0.748 | 0.211 | 0.16 | 0.281 | -0.576 | 0.778 | -0.0493 | -0.0748 | 0.551 | 0.0775 | 0.0221 | 0.649 | 0.423 | 1.69
6 | TCTGCTAGGTCAGTTGATCAGCTAACGAGCTGCC | 0.721 | 0.672 | -0.553 | 0.169 | -0.0241 | 0.983 | 0.167 | 1.28 | 1.07 | 1.27 | 2.51 | 2.27 | 0.428 | -0.296 | -0.547 | 0.199 | -0.78 | 0.424 | -1.32 | 3
7 | TCATATAGGTAAACGCTAGGTGAAAGTCCGATCT | 1.11 | 0.968 | 0.15 | 0.833 | -0.0724 | 1.7 | 1.29 | 2.43 | 3.95 | 3.34 | 4.49 | 3.57 | 1.38 | 1.29 | 0.646 | 0.584 | 0.4 | 1.13 | 0.619 | 0.474
8 | CGAACTAGGTCATGGACAGGACAGTGAATAGTAA | 3.85 | 2.37 | -0.0954 | 1.81 | -0.546 | 4.79 | 8.05 | 6.56 | 4.17 | 6.19 | 8.1 | 8.31 | 3.01 | 0.998 | 1.68 | 1.65 | -0.17 | 2.55 | 0.249 | 3.88
9 | AGAACGACGGCACGCTGAGTTGATAGCAGAGTAG | -0.194 | -0.427 | -0.906 | -0.149 | -1.06 | -0.667 | 0.557 | -0.503 | -0.345 | -0.753 | -0.407 | -0.737 | -0.755 | -1.05 | -0.628 | -0.462 | 0.0818 | -0.447 | -0.252 | -0.524
10 | ACTATTAGTTGAGTCGAGGGCAACCGATAGGTTG | 0.84 | 0.505 | 0.226 | 0.34 | 0.349 | 0.703 | 0.466 | 0.452 | 0.0326 | 0.43 | 0.363 | 0.962 | 0.679 | 0.368 | 0.693 | 1.34 | 0.315 | 0.785 | 0.945 | 1.14
11 | CCGAGTGGGTTATGGGGCATTCAGGCAACGGTGA | 0.128 | 0.155 | -0.051 | 0.764 | -0.129 | 1.74 | 2.61 | 3.77 | 1.55 | 3.82 | 1.23 | 2.29 | -0.951 | -0.669 | 0.384 | -0.309 | 0.21 | 0.0956 | 0.0265 | 0.461
12 | ATCTCTAGGTAACAAGTTTAGTGAAAGAGAGGAC | 0.428 | 0.215 | 0.326 | 0.212 | 0.657 | 0.577 | 0.844 | 1.35 | 0.486 | 1.37 | 3.18 | 2.92 | 1.24 | 1.38 | 1.04 | 0.591 | 0.703 | 0.429 | 0.873 | 0.574
13 | TGAATGAGGTTATAAGATAAGGGAACGTTGCAAA | 1.34 | 1.2 | -0.153 | 0.988 | 0.119 | 2.45 | 1.43 | 1.62 | 0.912 | 1.51 | 0.589 | 1.42 | 1.45 | 0.957 | 0.436 | 0.669 | 0.0149 | 1.32 | -0.0101 | 1.04
14 | CCTAGTTGGTCAGGAGGTCACACATCGGATATGA | 3.47 | 3.35 | 2.05 | 3.2 | 0.972 | 4.03 | 3.29 | 3.64 | 1.24 | 2.91 | 1.56 | 3.61 | 1.34 | 0.678 | 3.07 | 4.1 | 1.36 | 4.37 | 1.58 | 3.71
15 | CCTCGGAGGACTACAGGAGGTCAGAGCTGCCAGA | 0.709 | 3.27 | 2.29 | 1.62 | -0.728 | 1.8 | 0.238 | -0.104 | -0.885 | -0.225 | -0.516 | -0.34 | -1.03 | -2.28 | 0.985 | 2.04 | 0.121 | 2.24 | -0.496 | 1.93
